This is part of a sample that, as a whole, favours compounds with a hit. Of some 79,000 tested, about 15% had one in any assay. Cut-off read from the data, not from the text of the source: active = growth inhibition above about 70%; inactive = the rest.
Experiments:
[1] = NCI Yeast Anticancer Drug Screen. Data for the rad50 strain (AID 155);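 note: 0% = growth of vehicle-only cultures of the same strain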; settings: S. cerevisiae rad50 strain growth inhibition; at 50.0 µM; stronger effect = higher value
Summary of the method: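 Compounds were tested on a yeast strain with an engineered DNA damage repair alteration; the reported value is growth inhibition normalised to vehicle treatment.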

[2] = NCI Yeast Anticancer Drug Screen. Data for the mec2-1 strain (AID 157); settings: S. cerevisiae mec2-1 strain, at 50.0 µM, stronger effect = higher value
Summary of the method: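 mec2-1 yeast strain, carrying an alteration in DNA damage repair or cell cycle control, was exposed to compounds; growth inhibition was measured relative to vehicle-treated controls.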

[3] = NCI Yeast Anticancer Drug Screen. Data for the sgs1 mgt1 strain (AID 161);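 note: 0% = growth of cultures given vehicle only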; settings: S. cerevisiae sgs1 mgt1 strain, at 50.0 µM, stronger effect = higher value
Summary of the method: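 This yeast growth screen uses a strain with defined DNA-repair lesions; compound-treated growth is compared with vehicle-treated growth.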

[4] = NCI Yeast Anticancer Drug Screen. Data for the cln2 rad14 strain (AID 165);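 note: 0% = growth equal to vehicle treated cultures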; settings: S. cerevisiae cln2 rad14 strain, at 50.0 µM, stronger effect = higher value
Summary of the method: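 Yeast carrying cln2 and rad14 alterations (cell cycle control and DNA damage repair) were exposed to compounds. Growth inhibition was measured against vehicle-treated controls.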

[5] = NCI Yeast Anticancer Drug Screen. Data for the bub3 strain (AID 167); settings: S. cerevisiae bub3 mutant strain, at 50.0 µM, stronger effect = higher value
Summary of the method: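 Growth of a checkpoint-deficient yeast mutant is measured after compound exposure. Values represent inhibition relative to vehicle.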

[6] = NCI Yeast Anticancer Drug Screen. Data for the mlh1 rad18 strain (AID 175); settings: S. cerevisiae mlh1 rad18 strain growth inhibition; at 50.0 µM; stronger effect = higher value
Summary of the method: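 Growth inhibition of the yeast strain was measured after compound exposure and expressed relative to vehicle-treated controls. The strain carries defined defects in DNA damage repair.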

Measured: growth inhibition

O=C(C(=O)N1CCc2ccccc21)c1c[nH]c2ccccc12
inactive: [1] 5.75% | [2] 2% | [3] -11.8% | [4] 3.1% | [5] -2.95% | [6] 12.5%

COc1ncnc2ccccc12
inactive: [1] -30.9% | [2] -16.8% | [3] -20.8% | [4] -32.8% | [5] -25.2% | [6] -25.1%

CCC1(O)CC2CN(CCc3c([nH]c4ccccc34)C(C(=O)OC)(c3cc4c(cc3OC)N(C)C3C(O)(C(N)=O)C(O)C5(CC)C=CCN6CCC43C65)C2)C1 (stereo not given) (tested in a mixture with another compound)
inactive: [1] -2.3% | [2] -21.1% | [3] -0.35% | [4] 2.7% | [5] 1.05% | [6] 20.7%

COc1ccccc1NC(=S)N1CCC(CCCC2CCN(C(=S)Nc3ccccc3OC)CC2)CC1
inactive: [1] -30.3% | [2] -22.9% | [3] -9.75% | [4] -11.8% | [5] -20.9% | [6] -13.2%

CC1N=C(SCc2ccc(Cl)cc2)N2C(C)N=C(SCc3ccc(Cl)cc3)N12 (stereo not given)
inactive: [1] -12.7% | [2] -40% | [3] 5.8% | [4] 2.7% | [5] 5.6% | [6] -6.95%

O=C(Nc1ccc(F)cc1)C(=O)C(C1OC(=O)c2ccccc21)[N+](=O)[O-] (stereo not given)
inactive: [1] 14.9% | [2] 6.15% | [3] 8.7% | [4] 14.1% | [5] 10.8% | [6] 15.8%

O=C1NC(=S)N/C1=C\c1ccco1
inactive: [1] 21.9% | [2] 10.2% | [3] 0.5% | [4] 15.2% | [5] 26.5% | [6] 32%

Nc1ncnc2c1ncn2C1CCC(COS(N)(=O)=O)C1 (stereo not given)
inactive: [1] 4.3% | [2] 3.65% | [3] 5% | [4] -6.7% | [5] 4.2% | [6] 15.4%

CC(CC(=N)N)NC(=O)C1CCC(N)=N1 (stereo not given)
inactive: [1] 6% | [2] -41.2% | [3] 2.15% | [4] -1.6% | [5] -14.2% | [6] -9.75%

N#C/C(N)=C(\C#N)N=CNc1ccc(N)cc1
inactive: [1] -32.8% | [2] -31.1% | [3] -22.2% | [4] 23% | [5] 1.4% | [6] -10.9%

Cc1cc2oc(=O)[nH]c(=S)c2c(C)c1C
inactive: [1] -47.7% | [2] -19.2% | [3] -35.2% | [4] 2.45% | [5] -59.5% | [6] -36.6%

Clc1c2ncccc2cc2n[nH]nc12
inactive: [1] 14.9% | [2] 21.2% | [3] 24% | [4] 6.55% | [5] 5.8% | [6] 17.1%

CC(=O)[C@@]1(O)CC[C@H]2[C@@H]3C[C@H](C)C4=CC(=O)C=C[C@]4(C)[C@@]3(F)[C@@H](O)C[C@@]21C
inactive: [1] -24.1% | [2] 9.65% | [3] -11.1% | [4] -33% | [5] -4.5% | [6] -22.1%

CCN(CC)CCCn1cnc2ncccc2c1=O
inactive: [1] -12.3% | [2] -5.7% | [3] 8.8% | [4] 21% | [5] -9.2% | [6] -3.3%

COc1cc(C)c(/C=C/C(=O)N2C(=O)OC[C@@H]2c2ccccc2)c(C)c1
inactive: [1] 4.35% | [2] -8.75% | [3] 21.1% | [4] 26.9% | [5] 19.1% | [6] 18.2%

CCN(CC)c1ccc(C)cc1Cl
inactive: [1] -5.7% | [2] 7.5% | [3] -12.2% | [4] -16.8% | [5] 7.05% | [6] 5.55%

O=c1[nH]cc(NS(=O)(=O)O)c(=O)[nH]1
inactive: [1] -2.15% | [2] -5.4% | [3] 6.5% | [4] 1.45% | [5] 2.95% | [6] -0.55%

CCc1c(C)c(C#N)c(=S)n(C2OC(CO)C(O)C(O)C2O)c1C (stereo not given)
inactive: [1] -61.8% | [2] 3.95% | [3] -19.7% | [4] 9.4% | [5] 8.35% | [6] -4%

COc1ccc(C2C3=C(COC3=O)Oc3cc4c(cc32)OCO4)cc1OC (stereo not given)
inactive: [1] -21.5% | [2] -33% | [3] -17.9% | [4] -3.95% | [5] 5.45% | [6] -10.8%

CCOC1OCCCC1C(OCC)C(C)C (stereo not given)
inactive: [1] 39% | [2] 14.7% | [3] 19.4% | [4] 9.35% | [5] -0.7% | [6] 12.4%

— PubChem BioAssay (NCI)
